# The campaign covered roughly 360,000 compounds. About 1,500 (0.42%) were called active. What follows is part of a selection rich in actives, with near analogues and random picks from the rest. Unmarked numbers belong to inactive results. Cut-off read from the data, not from the text of the source: active = inhibition above about 8.5%; inactive = the rest.
# System: HIV-1 gp120 / PG9 antibody interaction
# Experiment: binders of HIV-1 gp120 antibody PG9, primary screen, biochemical, TR-FRET (AID 624416)
# Details: TR-FRET gp120-PG9 antibody binding; at 6.7 µM; stronger effect = higher value
row,Compound,inhibition
1,COc1ccc(-c2ccccc2C2Cc3nnccc3CN2C(=O)Nc2ccccc2)cc1 (stereo not given),-1.16%
2,COC(=O)C1=C(C)N(Cc2ccc(C(F)(F)F)cc2)C(=NCc2ccc(C(F)(F)F)cc2)NC1c1cccc(Cl)c1 (stereo not given),-0.79%
3,Cc1cc(Br)ccc1NC(=O)c1cnc(N2CCN(c3ccccn3)CC2)c2ccccc12,-0.94%
4,COC(=O)C1=C(C)N(Cc2ccc(C(F)(F)F)cc2)C(=NCc2ccccc2)NC1c1ccccc1C(F)(F)F (stereo not given),-0.97%
5,Cc1ccc(-n2c(SCC(=O)NCCC3=CCCCC3)nc3n[nH]c(C)c3c2=N)cc1Cl,35.7% (active)
6,COc1ccccc1CCn1cnc(-c2ccccc2)c1C(C)C,2.18%
7,O=C(O)CCCCCNc1ncnc2ccc(Br)cc12,18.3% (active)
8,O=C(C1=C(O)C(=O)N(Cc2ccccc2)C1c1cccnc1)c1ccco1 (stereo not given),7.52%
9,CC1(C)Cc2ccccc2-c2[nH]c(=S)[nH]c(=O)c21,35% (active)
10,COCCCNC(=O)C[C@H]1C[C@@]2(C(=O)OC)C(=C[C@H](C(C)(C)C)O[C@@H]2C)N(Cc2ccc3c(c2)OCO3)C1=O,0.35%
11,COC(=O)C(C(=O)OC)c1ccccc1NS(=O)(=O)c1cccc2ccccc12,0.18%
12,CC1CCN(S(=O)(=O)c2ccc3[nH]c(=O)ccc3c2)CC1,0.02%
13,C=CCOc1cccc(C2C(C(=O)c3ccc(C)o3)=C(O)C(=O)N2c2nnc(C)s2)c1 (stereo not given),2.85%
14,CCOC(=O)Cn1c2c(n(-c3ccc(F)cc3)c1=O)C=C(c1ccccc1)[C@@H](C)C(C(=O)N(C)C1CCCCC1)=C2,1.82%
15,Cc1cc(NCCc2c[nH]c3ccccc23)ccc1Oc1cccnc1,0.39%
16,O=C1C(=O)N(CCN2CCOCC2)C(c2cccc(Cl)c2)/C1=C(/O)c1ccc2c(c1)OCO2 (stereo not given),30.6% (active)
17,Cc1c(C)n2c(SCC(=O)N3CCCC3)nnc2[nH]c1=O,-1.7%
18,COc1ccccc1C(=O)N1O[C@]23C=C[C@]14C[C@@H](O)CC[C@]4(C)C2CC[C@]1(C)[C@@H]([C@H](C)/C=C/[C@H](C)C(C)C)CC[C@H]13 (stereo not given in full),0.64%
19,CCCCOCC1CN(CCCC)S(=O)(=O)c2c(Oc3ccc(F)cc3)cccc2O1 (stereo not given),-0.05%
20,COC(=O)c1c(-c2ccc(OC)cc2)c2c(c3c4cc(OC)ccc4n(S(=O)(=O)c4ccc(F)cc4)c13)C(=O)N(C)C2,1.03%
21,Cc1cc(C#N)c(SCC(N)=O)nc1-c1ccc(F)cc1,-0.54%
22,CCOC(=O)C1CSCCS(=O)(=O)N1Cc1ccc(Cl)cc1 (stereo not given),-1.82%

row,Compound,inhibition
1,C=CC[C@]12C[C@@]3(O[C@H](c4ccc(C(F)(F)F)cc4)N=C3C[C@H](c3ccc(OC)cc3)[C@H]1C)N(C1CCN(Cc3ccccc3)CC1)C2=O,-1.53%
2,O=C1COc2ccc(C(=O)COC(=O)c3ccccc3Cl)cc2N1,28.2% (active)
3,Cc1cc(N2CCN(C(=O)OC(C)(C)C)C[C@H]2C)ccc1N1CCN(Cc2ccccc2)[C@H](C)C1,-1.9%
4,C=CCn1c(=NC(=O)c2cccs2)sc2cc(NC(C)=O)ccc21,10.5% (active)
5,CC(C)C[C@H](NC(=O)CC1CCCC1)C(=O)N1CCC[C@H]1C(=O)NCc1ccccc1,-0.84%
6,C=CCN1C(=O)N(Cc2ccccc2)c2ccccc2S1(=O)=O,-0.26%
7,C=CCN=C1NC(c2ccccc2)C(C(=O)OC)=C(C)N1Cc1ccc(C(F)(F)F)cc1 (stereo not given),-0.19%
8,COCCNC(=O)c1cc2c(Br)ccc(Br)c2nc1N,9.73% (active)
9,O=C(COC(=O)c1ccc2c(c1)OCCO2)NCc1ccccc1Cl,9.13% (active)
10,CN1CCCc2nc(-c3ccccc3)ccc21,-1.37%
11,COC(=O)C1=C(C)N(Cc2cccc(C(F)(F)F)c2)C(=NCc2ccccc2)NC1c1ccccc1C(F)(F)F (stereo not given),0.63%
12,CCCn1c(N)c(C(=O)CSc2nc3ccccc3c(=O)n2-c2ccc(OC)cc2)c(=O)[nH]c1=O,-1.09%
13,CC(NS(=O)(=O)c1ccc(Cl)cc1)C(=O)Nc1ccc2c(c1)OCCO2 (stereo not given),0.53%
14,CC(=O)Nc1ccc(Nc2nc3c(S(=O)(=O)c4ccc(C)c(C)c4)nnn3c3ccccc23)cc1,1.78%
15,O=C(NCc1ccc2c(c1)OCO2)c1c(O)nc2sccn2c1=O,-1.43%
16,O=C(Nc1ccn(Cc2ccccc2F)n1)c1ccc(COc2ccc(Cl)cc2Cl)o1,1.3%
17,O=C(OCc1ccccc1F)c1ccc2c(c1)OCCO2,-1.71%
18,COc1ccc(CCNC(=O)CSc2nc(C)nc3c2oc2ccccc23)cc1OC,-0.52%
19,COc1ccc(CCNC(=O)COC(=O)c2cnc(Cl)c(Cl)c2)cc1,-0.95%
20,COC(=O)[C@]1(Cc2ccccc2)NC=C(C(=O)c2ccccc2)[C@@H]1c1cccc(OC)c1,-1.25%
21,COC(=O)Cc1nnn2c1[C@H](C)[C@H](c1ccccc1Br)OCC2,1.33%
22,CCc1ccc(NC(=O)CSc2nnc(-c3cnccn3)n2Cc2ccco2)cc1,14.2% (active)

row,Compound,inhibition
1,O=C(NCc1ccccc1)[C@@H]1CCCN1C(=O)[C@@H](NS(=O)(=O)c1ccc(F)cc1F)C1CCCCC1,-0.43%
2,COC(=O)C1=C(C)NC(=S)NC1c1ccc(OC)cc1 (stereo not given),-0.48%
3,COCCNC(=O)c1ccccc1-c1nc(-c2ccccc2Cl)no1,-2.1%
4,CC1(C)OC(=O)C2=C(CC(CCc3ccccc3)OC2c2ccc(Cl)cc2)O1 (stereo not given),1.11%
5,COC(=O)[C@]12C[C@H](CC(=O)NCCc3ccccc3OC)C(=O)N(Cc3ccccc3)C1=C[C@H](C(C)C)O[C@@H]2C1CC1,-0.91%
6,O=C(COC(=O)Cn1cnc2ccccc21)Nc1cccc2c1C(=O)c1ccccc1C2=O,-1.23%
7,CC(=O)Nc1ccc(S(=O)(=O)N2CCN(S(=O)(=O)c3cccs3)CC2)cc1,1.11%
8,Cc1nnc(SCC(=O)NCc2cccs2)[nH]c1=O,1.17%
9,CCCCNC(=O)CSc1nccn1Cc1ccccc1,2.29%
10,S=c1[nH]c2ccccc2c2ccccc12,41.9% (active)
11,COC(=O)N1Cc2ccnnc2CC1c1ccccc1Br (stereo not given),-0.32%
12,C[C@@H]1ON(C)[C@H]2C[C@H]3c4cc(N5CCOCC5)ccc4CCN3C[C@@H]12,-1.04%
13,COc1ccc(NC(=O)CC(NC(C)c2ccccc2)C(=O)O)cc1 (stereo not given),-1.77%
14,Fc1cc(F)c2nc(Nc3nc4c(F)cccc4s3)sc2c1,12.7% (active)
15,Nc1nc2c(ncn2[C@@H]2O[C@H](C(=O)N[C@@H](Cc3ccccc3)C(=O)NCc3ccccc3)[C@@H](O)[C@H]2O)c(=O)[nH]1,0.08%
16,O=C(NCc1ccccc1)[C@H]1CCCN1C(=O)[C@H]1CCCN1C(=O)c1cc(F)cc(F)c1,-2.57%
17,COc1ccc(-n2nnnc2SCC(=O)NCc2cccs2)cc1,0.22%
18,CN1C(=O)C2CC(O)C(SC3CC4C(=O)N(C)C(=O)C4CC3O)CC2C1=O (stereo not given),0.46%
19,COC(=O)Cc1nnn2c1[C@H](C)[C@@H](OC)c1cc(Br)ccc1-2,0.07%
20,C[C@H]1CN([C@@H](C)CO)C(=O)CCCn2nncc2CO[C@@H]1CN(C)C(=O)Nc1ccc(N2CCN(C)CC2)cc1,-0.47%
21,Cc1cc(Br)cn2c(Cc3ccccc3C(F)(F)F)c(-c3ccc(C#N)cc3)nc12,0.29%
22,Cc1ccccc1C(=O)N[C@H](C(=O)N1CCC[C@H]1C(=O)NCc1ccccc1)C(C)C,-2.77%

row,Compound,inhibition
1,CSc1ncccc1C(=O)NCc1ccccc1Cl,-1.41%
2,O=C1[C@@H](c2ccccc2)[C@@H](c2ccccc2)N1c1ccccc1,-1.27%
3,CC(=O)c1cc2c(cc1NC(=O)Cn1nc(-c3ccc(F)cc3)ccc1=O)OCO2,-0.49%
4,COc1ccc(CCNC(=O)CSc2nc(-c3ccc(OC)c(OC)c3)ccc2C#N)cc1,16% (active)
5,CCOc1ccc2nc(N3CCCN(C(=O)Nc4ccccc4C)CC3)c(C#N)cc2c1,1.36%
6,CCCOc1ccc(C2C(C(=O)c3ccc(C)o3)=C(O)C(=O)N2CCCn2ccnc2)cc1 (stereo not given),54.6% (active)
7,Cc1nc(NC(=O)CCC(=O)O)sc1C(=O)N(C)C,0.5%
8,Cn1c(SCC(=O)Nc2ccc(Br)cc2F)nnc1-c1ccco1,2.43%
9,CC1Cc2cc(/C(O)=C3\C(=O)C(=O)N(CCN4CCOCC4)C3c3ccccc3F)ccc2O1 (stereo not given),13.2% (active)
10,CC(=O)c1sc2nc(SCC(=O)N3CCCCC3)[nH]c(=O)c2c1C,21.1% (active)
11,COC(=O)[C@]12C[C@H](CC(=O)NCCCCc3ccccc3)C(=O)N(Cc3ccc4c(c3)OCO4)C1=C[C@H](C(C)(C)C)O[C@@H]2C,1.2%
12,CCN(CC)CCNC(=O)c1ccc(NS(=O)(=O)c2ccc3c(c2)OCCO3)cc1,-1.11%
13,c1ccc(Cc2ccc(OCCn3ccnc3)cc2)cc1,-0.66%
14,O=C(N=C1SC2CS(=O)(=O)CC2N1Cc1ccccc1)c1ccccc1 (stereo not given),34% (active)
15,COC(=O)[C@]12C[C@H](CC(=O)NCc3ccc(C)o3)C(=O)N(CCC3=CCCCC3)C1=C[C@H](C(C)(C)C)O[C@@H]2C,-1.11%
16,CC(C)[C@H]1COCCS(=O)(=O)N1Cc1ccccc1-c1cccc2c1sc1ccccc12,-1.17%
17,CC(C)CCNC(=O)c1cccnc1Sc1ccccc1,-0.45%
18,CCOc1cc(C2C(C(=O)c3ccco3)=C(O)C(=O)N2Cc2ccccc2)ccc1O (stereo not given),0.36%
19,COc1ccc(Cl)cc1NC(=O)Cn1nc(-c2ccc(C)cc2)n(C)c1=S,11% (active)
